Data: paper PMC4552634, “A New Set of Chemical Starting Points with Plasmodium falciparum Transmission-Blocking Potential for Antimalarial Drug Discovery” (PLoS ONE, 2015)
Like-named read-outs stand apart in the source and are kept apart here. About 3,200 (25%) of roughly 13,000 compounds showed an effect of 50% or more. Some of the results follow.

System: P. falciparum stage V gametocytes
Design: BacTiter-Glo ATP luminescence viability of purified stage V gametocytes in 384-well plates, per cent inhibition versus DMSO
Conditions: 48 h, 5 µM, inhibitor

Row | Compound | % Inhibition | % Inhibition (% Inhibition)
1 | CC(C)(C)c1cc(C(=O)N2CCN(c3cnccn3)CC2)n(Cc2ccccc2)n1 [TCMDC-133778] | 6.708% | 
2 | Cc1cc(C2CCN(CCCCNC(=O)c3ccc(NC(=O)c4ccc(Cl)cc4)cc3)CC2)c(C)cc1OCCN(C)C [TCMDC-138316] | 117.2% | 
3 | O=S(=O)(NCCN1CCCC1)c1cccc(-c2cccc(CNCc3ccc(F)cc3)c2)c1 [TCMDC-132276] | 98.39% | 
4 | COc1ccc2nccc([C@@H](O)CN3CCC(NCc4ccc5c(c4)NC(=O)C(C)(C)O5)CC3)c2c1 [TCMDC-141097] | 21.74% | 
5 | COc1ccc(Nc2nccc(-c3ccc4ccnc(NCCCCN)c4c3)n2)cc1 [TCMDC-136642] | 94.8% | 
6 | CN1CCN(CC(=O)Nc2ccc(-c3ccc(-c4nc5ccc(C(F)(F)F)cc5[nH]4)cc3)cc2)CC1 [TCMDC-136985] | -42.42% | 
7 | CC(C)(C)c1ccc(CNCC(C)(C)c2nc(-c3ccc(Cl)c(O)c3)c(-c3ccnc(N)n3)[nH]2)cc1 [TCMDC-141165] | 3.988% | 
8 | N#Cc1ccc(-c2ccc(C(=O)NCCCCN3CCC(c4ccc5c(c4OCc4ccncc4)CCCC5)CC3)cc2)cc1 [TCMDC-138732] | 54.86% | 
9 | CCCCCC(C)c1cc(O)c2c(c1)OC(C)(C)C=C2C1=CCN(Cc2ccccc2)CC1 (stereo not drawn) [TCMDC-131350] | -56.28% | 
10 | CC(C)(CNCc1cccc(Oc2cccc(C(F)(F)F)c2)c1)c1nc(-c2ccc(Cl)c(O)c2)c(-c2ccnc(N)n2)[nH]1 [TCMDC-141166] | 55.63% | 
11 | O=C(Nc1cccc(-c2cccc(-c3nc4ccccc4[nH]3)c2)c1)NC1CC1c1ccccc1 (stereo not drawn) [TCMDC-133253] |  | -2.475%
12 | COc1ccccc1CCNc1nc(C)cc(N[C@@H](Cc2ccccc2)C(=O)Nc2ccccc2)n1 [TCMDC-134804] | 36.98% | 
13 | CC(C)Cc1cn(-c2nc(-c3nc4ccccc4[nH]3)cs2)c2ccncc12 [TCMDC-132419] | 3.094% | 
14 | O=c1cc(NCCCNCc2[nH]c3cc(Cl)cc(Cl)c3c2Cn2cccn2)[nH]c2ccccc12 [TCMDC-140152] | -2.677% | 
15 | CS(=O)(=O)Nc1ccc2c(C3CCN(CCC4CCN(C(=O)/C=C/c5ccc(Cl)c(Cl)c5)CC4)CC3)c[nH]c2c1 [TCMDC-139956] | 32.42% | 
16 | Cc1cccc(CNc2nc(C)cc(NCCC(=O)NCc3cccc(F)c3)n2)c1 [TCMDC-134882] | 28.72% | 
17 | O=C(/C=C/c1ccc(Cl)c(Cl)c1)NCCCCCN1CCC(NC(=O)Nc2ccc(Oc3ccccc3)cc2)C1 (stereo not drawn) [TCMDC-139528] | -43.31% | 
18 | Oc1cccc(Nc2nc(NCc3ccccc3)c3ccccc3n2)c1 [TCMDC-125640] | 36.33% | 
